Results as given in PubChem BioAssay (EPA / NIEHS).
Results filed as inconclusive are left out. Active and inactive are the calls of the source. The calls were made as follows, unless noted: active = hit-call score of the fitted dose curve at least 0.9, where 1 is the maximum; inactive = score below 0.9.

Legend:
[1] = CCTE_Shafer_MEA_acute_spike_number: CCTE's Neural Acute Assay for Total Number of Spikes, Shafer Lab (AID 2284008)
In short: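 Read-out is the total spike count over 40 min, expressed as percent change from each well's own pre-treatment baseline and fitted in the loss direction against DMSO. Rat cortical neurons were exposed at 0.03-40 uM on DIV 13 or 15.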

[2] = CCTE_Shafer_MEA_acute_firing_rate_mean: CCTE's Neural Acute Assay for Mean Firing Rate, Shafer Lab (AID 2284009);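 also: analyzed for loss of signal so actives lower firing rate relative to DMSO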
In short: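 Primary rat cortical neurons on 16-electrode MEA wells were exposed on DIV 13 or 15 to compound (0.03-40 uM). Spike counts per recording time, averaged over electrodes, were compared between 40-min baseline and 40-min post-exposure recordings as percent change.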

[3] = CCTE_Shafer_MEA_acute_burst_number: CCTE's Neural Acute Assay for Single-Electrode Bursts, Shafer Lab (AID 2284013)
In short: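 Primary rat cortical neurons on 16-electrode MEA wells, DIV 13 or 15, exposed to compound (0.03-40 uM; ≥3 wells); 40-min recordings at 37 C before and after treatment. Burst count expressed as percent change from baseline, DMSO as negative control.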

[4] = CCTE_Shafer_MEA_acute_burst_duration_mean: CCTE's Neural Acute Assay for Mean Burst Duration, Shafer Lab (AID 2284014);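 also: hits are decreases in mean burst duration relative to DMSO controls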
In short: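 Mean burst duration was compared between a 40 min baseline and a 40 min recording in the presence of compound (0.03-40 uM, 37 C), giving percent change per well. Cultures were rat cortical neurons at DIV 13 or 15; wells needed ≥10 active electrodes.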

[5] = CCTE_Shafer_MEA_acute_per_burst_spike_number_mean: CCTE's Neural Acute Assay for Average Number of Spikes Per Burst, Shafer Lab (AID 2284015);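 also: hits are decreases in mean spikes per burst versus baseline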
In short: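 Read-out: percent change in mean spikes per burst, each well's post-exposure 40-min recording versus its own 40-min baseline. Rat cortical cultures, DIV 13 or 15, compounds 0.03-40 uM; DMSO is negative control, loss-of-signal fitting.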

[6] = CCTE_Shafer_MEA_acute_interburst_interval_mean: CCTE's Neural Acute Assay for Mean Interburst Interval, Shafer Lab (AID 2284016);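 also: percent change of mean interburst interval versus each well's own pre-dose baseline; curves fitted for decrease in interburst interval relative to DMSO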
In short: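 Rat cortical cultures, DIV 13/15; 20 min equilibration, 40 min baseline, compound 0.03-40 uM, 40 min re-recording, 37 C. Spikes detected at 8x rms noise (300-5000 Hz band-pass). Endpoint: % change in interburst interval, fitted in loss direction vs DMSO.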

[7] = CCTE_Shafer_MEA_acute_burst_percentage_mean: CCTE's Neural Acute Assay for Percentage of Spikes in a Burst, Shafer Lab (AID 2284017)
In short: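 Rat cortical cultures, DIV 13/15, 37 C. Spikes detected at 8x rms noise (300-5000 Hz band-pass). Burst spikes/total spikes averaged across electrodes per well; % change post- vs pre-treatment (40 min each), loss-of-signal fit vs DMSO.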

[8] = CCTE_Shafer_MEA_acute_burst_percentage_std: CCTE's Neural Acute Assay for Standard Deviation of Burst Percentage, Shafer Lab (AID 2284018);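 also: fitted in the negative direction so actives lower burst percentage SD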
In short: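 Value is percent change from baseline in the across-electrode SD of spikes-in-bursts percentage, wells with >/= 10 active electrodes. Acute 40-min exposure to 0.03-40 uM on DIV 13 or 15 rat cortical cultures, recorded at 37 C after 40-min baseline.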

[9] = CCTE_Shafer_MEA_acute_per_network_burst_spike_number_mean: CCTE's Neural Acute Assay for Average Number of Spikes in a Network Burst, Shafer Lab (AID 2284019)
In short: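 Percent change from baseline in mean spikes per network burst, spikes detected at 8x rms noise. Each compound at 0.03-40 uM in at least three wells of rat cortical cultures, recorded 40 min before and 40 min during exposure.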

[10] = CCTE_Harrill_HTTr_Viability_MCF7: CCTE's 6-hour Cell Viability Assessment for the High-Throughput Transcriptomics (HTTr) Platform, in MCF-7 cells cultured in DMEM + 10% fetal bovine serum, Harrill Lab (AID 2284010)
In short: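 Read-out is propidium iodide gain of signal by high-content imaging, reflecting membrane integrity loss. Measurements are taken 6 h after dosing, eight concentrations per chemical, with DMSO serving as baseline for bidirectional curve fitting.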

[11] = CCTE_Harrill_HTTr_Apoptosis_MCF7: CCTE's 6-hour Apoptosis Assessment for the High-Throughput Transcriptomics (HTTr) Platform, in MCF-7 cells cultured in DMEM + 10% fetal bovine serum, Harrill Lab (AID 2284011)
In short: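 MCF-7 (DMEM + 10% FBS), 384-well; 8-pt dilution series, 6 h chemical exposure; caspase-3/7 activation via CellEvent Caspase 3/7 Green, HCI; bidirectional fit vs DMSO.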

[12] = CCTE_Harrill_HTTr_CellCount_MCF7: CCTE's Cell Proliferation Assessment for the High-Throughput Transcriptomics (HTTr) Platform, Harrill Lab (AID 2284012; active = hit-call score of the fitted dose curve at least 0.9, where 1 is the maximum;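 also: cells exposed to compound for six hours; intended direction is loss of nuclei count meaning fewer cells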)
In short: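 Cell count served as viability reporter: loss of Hoechst-stained nuclei, counted by high content imaging, marks decreased growth or survival. Exposure was 6 h in MCF-7 cells across eight concentrations, with DMSO as baseline.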

Measured: AC50

CN1CCC[C@H]1c1cccnc1
inactive: [1] | [2] | [4] | [5] | [6] | [7] | [8] | [9]
active: [3] 47.9 nM

OC1CCCCC1
inactive: [10] | [11] | [12]

CC1=C(/C=C/C(C)=C/C=C/C(C)=C/C(=O)O)C(C)(C)CCC1
inactive: [10] | [11] | [12]

O=C(OCCOCCOC(=O)c1ccccc1)c1ccccc1
inactive: [10] | [11] | [12]

CCCCCCCCOC(=O)CCCCCCCCC(=O)OCCCCCCCC
inactive: [10] | [11] | [12]

CCN(CC)CCNc1ccc(CNC=O)c2sc3ccc(OC)cc3c(=O)c12
inactive: [10] | [11] | [12]

COc1ccc([N+](=O)[O-])cc1N
inactive: [10] | [11] | [12]

Oc1cccc(O)c1
inactive: [10] | [11]

C[C@@H]1C[C@H]2[C@@H]3CCC4=CC(=O)C=C[C@]4(C)[C@@]3(F)[C@@H](O)C[C@]2(C)[C@@]1(O)C(=O)COP(=O)(O)O
inactive: [10] | [11] | [12]

CCCCOCCO
inactive: [10] | [11] | [12]

CC[C@H](C)[C@@H](C(=O)O)n1sc2ccccc2c1=O
inactive: [10] | [11] | [12]

CCCCCCCCC(=O)O
inactive: [10] | [11] | [12]

CCCCC(CC)COC(=O)CCCCC(=O)OCc1ccccc1 (stereo not drawn)
inactive: [10] | [11] | [12]

CC(C)(C)c1cccc(C(C)(C)C)c1O
inactive: [10] | [11] | [12]

CCCCCCCCCCCCCCCS(=O)(=O)Oc1ccccc1
inactive: [1] | [2] | [3] | [4] | [5] | [6] | [7] | [8] | [9]

CC(O)C(=O)O (stereo not drawn)
inactive: [10] | [11]

CC(O)CO (stereo not drawn)
inactive: [10] | [11] | [12]

C#C[C@]1(O)CC[C@H]2[C@@H]3CCC4=CC(=O)CC[C@@H]4[C@H]3CC[C@@]21C
inactive: [10] | [11] | [12]

CN(C)C=O
inactive: [1] | [2] | [3] | [4] | [5] | [6] | [7] | [8] | [9]

Cc1cc(C)c(O)c(C)c1
inactive: [10] | [11] | [12]

CCC(C)(C)C1CCC(O)CC1 (stereo not drawn)
inactive: [10] | [11] | [12]

CCCCCCCC(=O)O
inactive: [10] | [11]

c1ccc2cc3c(ccc4ccccc43)cc2c1
inactive: [10] | [11]

O=C1OC2(c3ccccc31)c1cc(Br)c(O)c(Br)c1Oc1c2cc(Br)c(O)c1Br
active: [11] 1920 nM
inactive: [10] | [12]

CCOC(=O)CC(O)(CC(=O)OCC)C(=O)OCC
inactive: [10] | [11] | [12]

c1ccc2c(c1)Cc1ccccc1-2
inactive: [10] | [11] | [12]

COCC(C)O (stereo not drawn)
inactive: [10] | [11] | [12]

C=C(C)C(=O)OCCC(F)(F)C(F)(F)C(F)(F)C(F)(F)C(F)(F)C(F)(F)F
inactive: [10] | [11] | [12]
